# Source: the supplement of paper PMC8975748
# Counter-ions that a name gives are not always drawn.
# Test system: Saccharomyces cerevisiae BY4741 SeMeCo community
# Assay: z-score of subpopulation abundance vs DMSO median, subpopulation auxotrophic for HM; higher = larger share of this subpopulation than in DMSO controls
# Conditions: 10 µM; 24 h; SM minimal medium; subpopulation (auxotrophy): HM
# How it was run: (§1)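 Automated confocal microscopy of paraformaldehyde-fixed cells was used to follow a Saccharomyces cerevisiae BY4741 community carrying four plasmids, each restoring one auxotrophy and encoding a distinct fluorescent protein. The community was pre-grown overnight to OD600 1.0, diluted to 0.3, and added at 70 µl to 384-well plates acoustically predosed with library drugs (10 µM final) for 24 h of growth in minimal SM medium. Single-auxotroph fluorescent strains set thresholds and autofluorescence correction, and each subpopulation's abundance was scored as a z-score against the vehicle-well median.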
row,Structure (SMILES),z-score of subpopulation abundance
1,COc1cc(O)c(C(=O)Nc2nc(C(=O)NCCN(C(C)C)C(C)C)cs2)cc1OC [Acotiamide hydrochloride],0.26
2,Cc1onc(-c2c(F)cccc2Cl)c1C(=O)N[C@@H]1C(=O)N2[C@@H]1SC(C)(C)[C@@H]2C(=O)O [Flucloxacillin sodium],0.12
3,Cc1ncc([N+](=O)[O-])n1CC(O)CCl (configuration not stated) [Ornidazole],0.34
4,OC(CCCN1CCCCC1)(c1ccccc1)c1ccccc1 [Diphenidol HCl],0.03
5,Cc1ccccc1OCC(O)CO (configuration not stated) [Mephenesin],-0.48
6,CC(C)c1c(C(=O)Nc2ccccc2)c(-c2ccccc2)c(-c2ccc(F)cc2)n1CC[C@@H](O)C[C@@H](O)CC(=O)O [Atorvastatin Calcium],9.85
7,C[C@@H](O)[C@H]1C(=O)N2C(C(=O)[O-])=C(SC3Cn4cnc[n+]4C3)[C@H](C)[C@H]12 (some centres not stated) [Biapenem],0.51
8,CO/N=C(\C(=O)N[C@@H]1C(=O)N2C(C(=O)OC(C)OC(C)=O)=C(COC(N)=O)CS[C@H]12)c1ccco1 (some centres not stated) [Cefuroxime axetil],-0.74
9,Cc1cc(=O)n(-c2ccccc2)n1C [Antipyrine],-0.59
10,CCOC(=O)C1=C(C)NC(C)=C(C(=O)OC)C1c1cccc(Cl)c1Cl (configuration not stated) [Felodipine],4.69
11,O=C1CCc2cc(OCCCCc3nnnn3C3CCCCC3)ccc2N1 [Cilostazol],-0.41
12,Cc1nnc(SCC2=C(C(=O)O)N3C(=O)[C@@H](NC(=O)Cn4cc(Cl)c(=O)c(Cl)c4)[C@H]3SC2)s1 [Cefazedone],0.02
13,CS(=O)(=O)c1ccc([C@@H](O)[C@@H](CO)NC(=O)C(Cl)Cl)cc1 [Thiamphenicol],-0.5
14,O=c1cc(-c2ccc(O)c(O)c2)oc2cc(O)cc(O)c12 [Luteolin],-0.39
15,CN1C[C@@H]2C[C@H]1CN2c1cc2c(cc1F)c(=O)c(C(=O)O)cn2C1CC1 [Danofloxacin Mesylate],-0.46
16,CC(=O)Oc1ccccc1C(=O)O [Aspirin],-0.38
17,Cc1noc(NS(=O)(=O)c2ccc(N)cc2)c1C [Sulfisoxazole],0.12

row,Structure (SMILES),z-score of subpopulation abundance
1,O=C(NCCO[N+](=O)[O-])c1cccnc1 [Nicorandil],-0.61
2,O=C1C(CC[S+]([O-])c2ccccc2)C(=O)N(c2ccccc2)N1c1ccccc1 (racemic) [(+/-)-Sulfinpyrazone],0.14
3,CCCCCCCCCC(=O)N[C@@H](Cc1c[nH]c2ccccc12)C(=O)N[C@H](CC(N)=O)C(=O)N[C@@H](CC(=O)O)C(=O)N[C@@H]1C(=O)NCC(=O)N[C@@H](CCCN)C(=O)N[C@@H](CC(=O)O)C(=O)N[C@H](C)C(=O)N[C@@H](CC(=O)O)C(=O)NCC(=O)N[C@H](CO)C(=O)N[C@@H]([C@H](C)CC(=O)O)C(=O)N[C@@H](CC(=O)c2ccccc2N)C(=O)O[C@@H]1C [Daptomycin],1.93
4,CCn1cc(C(=O)O)c(=O)c2cc(F)c(N3CCN(C)CC3)cc21 [Pefloxacin Mesylate],0.05
5,"OCc1ccc(Cl)cc1Cl [2,4-dichlorobenzyl alcohol]",-0.64
6,COc1ccccc1OCC(O)CN1CCN(CC(=O)Nc2c(C)cccc2C)CC1 (configuration not stated) [Ranolazine],0.37
7,COc1cc(C(C)=O)ccc1OCCCN1CCC(c2noc3cc(F)ccc23)CC1 [Iloperidone],0.05
8,Nc1ccc(S(=O)(=O)Nc2ccccn2)cc1 [Sulfapyridine],-0.46
9,CN1CC(=O)N2[C@H](c3ccc4c(c3)OCO4)c3[nH]c4ccccc4c3C[C@@H]2C1=O [Tadalafil],0.83
10,CCOC(=O)C1=C[C@@H](OC(CC)CC)[C@H](NC(C)=O)[C@@H](N)C1 [Oseltamivir Phosphate],-0.4
11,O=C(c1ccc(OCCN2CCCCC2)cc1)c1c(-c2ccc(O)cc2)sc2cc(O)ccc12 [Raloxifene HCl],0.58
12,N#CC(c1ccc(Cl)cc1)c1c(Cl)cc(-n2ncc(=O)[nH]c2=O)cc1Cl (configuration not stated) [Diclazuril],-0.31
13,O=C1NCC2(CCN(CCc3ccccc3)CC2)O1 [Fenspiride HCl],-0.15
14,CCCN[C@H]1CCc2nc(N)sc2C1 [Pramipexole dihydrochloride],-0.31
15,O=C(O)c1ccccc1O [Salicylic acid],0.33
16,CCCOc1ccc(C(=O)OCCN(CC)CC)cc1N [Proparacaine HCl],-0.65
17,CC(C)(O/N=C(\C(=O)N[C@@H]1C(=O)N2C(C(=O)[O-])=C(C[n+]3ccccc3)CS[C@H]12)c1csc(N)n1)C(=O)O [Ceftazidime],-0.26

# Test system: Saccharomyces cerevisiae BY4741 SeMeCo community
# Assay: z-score of subpopulation abundance vs DMSO median, subpopulation auxotrophic for HU; higher = larger share of this subpopulation than in DMSO controls
# Conditions: 10 µM; 24 h; SM minimal medium; subpopulation (auxotrophy): HU
# How it was run: as §1
row,Structure (SMILES),z-score of subpopulation abundance
1,COc1cc(O)c(C(=O)Nc2nc(C(=O)NCCN(C(C)C)C(C)C)cs2)cc1OC [Acotiamide hydrochloride],0.71
2,Cc1onc(-c2c(F)cccc2Cl)c1C(=O)N[C@@H]1C(=O)N2[C@@H]1SC(C)(C)[C@@H]2C(=O)O [Flucloxacillin sodium],-0.23
3,Cc1ncc([N+](=O)[O-])n1CC(O)CCl (configuration not stated) [Ornidazole],-0.37
4,OC(CCCN1CCCCC1)(c1ccccc1)c1ccccc1 [Diphenidol HCl],0.48
5,Cc1ccccc1OCC(O)CO (configuration not stated) [Mephenesin],-0.86
6,Cc1cc(=O)n(-c2ccccc2)n1C [Antipyrine],-0.64
7,Oc1c(Cl)cc(Cl)c2cccnc12 [Chloroxine],12.7
8,CCOC(=O)C1=C(C)NC(C)=C(C(=O)OC)C1c1cccc(Cl)c1Cl (configuration not stated) [Felodipine],-6.8
9,O=C1CCc2cc(OCCCCc3nnnn3C3CCCCC3)ccc2N1 [Cilostazol],-0.16
10,Cc1nnc(SCC2=C(C(=O)O)N3C(=O)[C@@H](NC(=O)Cn4cc(Cl)c(=O)c(Cl)c4)[C@H]3SC2)s1 [Cefazedone],-0.74
11,CS(=O)(=O)c1ccc([C@@H](O)[C@@H](CO)NC(=O)C(Cl)Cl)cc1 [Thiamphenicol],0.15
12,O=C(O)CCNC(=O)c1ccccc1 [Betamipron],0.19
13,O=c1cc(-c2ccc(O)c(O)c2)oc2cc(O)cc(O)c12 [Luteolin],1.42
14,CN1C[C@@H]2C[C@H]1CN2c1cc2c(cc1F)c(=O)c(C(=O)O)cn2C1CC1 [Danofloxacin Mesylate],-0.09
15,CC(=O)Oc1ccccc1C(=O)O [Aspirin],-0.71
16,Cc1noc(NS(=O)(=O)c2ccc(N)cc2)c1C [Sulfisoxazole],0.32
17,O=C(NCCO[N+](=O)[O-])c1cccnc1 [Nicorandil],-0.39

row,Structure (SMILES),z-score of subpopulation abundance
1,O=C1C(CC[S+]([O-])c2ccccc2)C(=O)N(c2ccccc2)N1c1ccccc1 (racemic) [(+/-)-Sulfinpyrazone],-0.49
2,CCCCCCCCCC(=O)N[C@@H](Cc1c[nH]c2ccccc12)C(=O)N[C@H](CC(N)=O)C(=O)N[C@@H](CC(=O)O)C(=O)N[C@@H]1C(=O)NCC(=O)N[C@@H](CCCN)C(=O)N[C@@H](CC(=O)O)C(=O)N[C@H](C)C(=O)N[C@@H](CC(=O)O)C(=O)NCC(=O)N[C@H](CO)C(=O)N[C@@H]([C@H](C)CC(=O)O)C(=O)N[C@@H](CC(=O)c2ccccc2N)C(=O)O[C@@H]1C [Daptomycin],0.29
3,CCn1cc(C(=O)O)c(=O)c2cc(F)c(N3CCN(C)CC3)cc21 [Pefloxacin Mesylate],-0.36
4,"OCc1ccc(Cl)cc1Cl [2,4-dichlorobenzyl alcohol]",-0.65
5,CN(C)CCC=C1c2ccccc2CCc2ccccc21 [Amitriptyline HCl],-0.28
6,COc1ccccc1OCC(O)CN1CCN(CC(=O)Nc2c(C)cccc2C)CC1 (configuration not stated) [Ranolazine],-0.09
7,Cc1ccc(Sc2ccccc2N2CCNCC2)c(C)c1,-0.76
8,CN1CC(=O)N2[C@H](c3ccc4c(c3)OCO4)c3[nH]c4ccccc4c3C[C@@H]2C1=O [Tadalafil],-0.74
9,CCOC(=O)C1=C[C@@H](OC(CC)CC)[C@H](NC(C)=O)[C@@H](N)C1 [Oseltamivir Phosphate],-0.98
10,O=C(c1ccc(OCCN2CCCCC2)cc1)c1c(-c2ccc(O)cc2)sc2cc(O)ccc12 [Raloxifene HCl],-1.43
11,N#CC(c1ccc(Cl)cc1)c1c(Cl)cc(-n2ncc(=O)[nH]c2=O)cc1Cl (configuration not stated) [Diclazuril],-0.93
12,O=C1NCC2(CCN(CCc3ccccc3)CC2)O1 [Fenspiride HCl],-0.8
13,CCCN[C@H]1CCc2nc(N)sc2C1 [Pramipexole dihydrochloride],0
14,CCCOc1ccc(C(=O)OCCN(CC)CC)cc1N [Proparacaine HCl],-0.31
15,CCOc1ccc2ccccc2c1C(=O)N[C@@H]1C(=O)N2[C@@H]1SC(C)(C)[C@@H]2C(=O)O [Nafcillin Sodium],-0.72
16,CC(C)(O/N=C(\C(=O)N[C@@H]1C(=O)N2C(C(=O)[O-])=C(C[n+]3ccccc3)CS[C@H]12)c1csc(N)n1)C(=O)O [Ceftazidime],0.43
